# From article PMC7862700, “An all-to-all approach to the identification of sequence-specific readers for epigenetic DNA modifications on cytosine”
# What was measured:
# Test in all cases: DAPPL (digital affinity profiling via proximity ligation, sequencing); 10 mM Tris-HCl pH 7.5, 50 mM NaCl, 1 mM DTT, 4% glycerol, room temperature, 30 min; GST-TFs on glutathione beads, 16-mer random dsDNA library, 0.1% formaldehyde crosslink after washing; high values mean tight binding
# FEV = target: T1, FEV (Homo sapiens, UniProt Q99581 1-238); conditions: protein: recombinant; tags: N-terminal GST; dsDNA, one strand shown
# T1 sequence: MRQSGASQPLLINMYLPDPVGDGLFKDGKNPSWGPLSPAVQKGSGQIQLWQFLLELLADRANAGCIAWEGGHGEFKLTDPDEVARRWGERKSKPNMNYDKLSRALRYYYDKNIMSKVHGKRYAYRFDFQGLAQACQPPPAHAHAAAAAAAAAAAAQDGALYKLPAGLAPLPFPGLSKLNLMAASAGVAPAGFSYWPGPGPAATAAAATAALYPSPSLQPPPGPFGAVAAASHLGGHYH
# Summary of the method: (§1)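 Human transcription factors fused to GST were expressed in yeast, captured on glutathione beads, given DNA barcodes and pooled with a GST-only negative control. Pools were incubated with 200 nmole of a 16-mer random double-stranded DNA library in Tris/NaCl/DTT/glycerol buffer at room temperature for 30 min. They were then washed, crosslinked with 0.1% formaldehyde, proximity-ligated (BsaI/T4 ligase, 1 h, 37 °C), PCR-amplified and sequenced on an Illumina NextSeq500. Binding signal is each 6-mer's read frequency for a factor divided by its frequency for the GST control.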
# ETV5 = ETV5 (Homo sapiens, UniProt P41161 1-510); conditions: protein: recombinant; tags: N-terminal GST; dsDNA, one strand shown
# Summary of the method: as §1
# HSF1 = HSF1 (Homo sapiens, UniProt Q00613 1-529); conditions: protein: recombinant; tags: N-terminal GST; chain copies: 3; dsDNA, one strand shown
# Summary of the method: as §1
# SPIC = target: T2, SPIC (Homo sapiens, UniProt Q8N5J4 1-248); conditions: protein: recombinant; tags: N-terminal GST; dsDNA, one strand shown
# T2 sequence: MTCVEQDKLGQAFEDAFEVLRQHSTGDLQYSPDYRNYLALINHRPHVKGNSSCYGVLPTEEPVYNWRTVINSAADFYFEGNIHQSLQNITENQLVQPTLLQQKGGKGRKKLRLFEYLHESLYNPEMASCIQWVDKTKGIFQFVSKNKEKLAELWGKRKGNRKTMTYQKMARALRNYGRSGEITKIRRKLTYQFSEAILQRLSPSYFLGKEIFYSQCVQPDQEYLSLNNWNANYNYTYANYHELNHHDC
# Summary of the method: as §1
# ELF4 = ELF4 (Homo sapiens, UniProt Q99607 1-663); conditions: protein: recombinant; tags: N-terminal GST; dsDNA, one strand shown
# Summary of the method: as §1
# ELK4 = target: T3, ELK4 (Homo sapiens, UniProt P28324-2 1-405); conditions: protein: recombinant; tags: N-terminal GST; dsDNA, one strand shown
# T3 sequence: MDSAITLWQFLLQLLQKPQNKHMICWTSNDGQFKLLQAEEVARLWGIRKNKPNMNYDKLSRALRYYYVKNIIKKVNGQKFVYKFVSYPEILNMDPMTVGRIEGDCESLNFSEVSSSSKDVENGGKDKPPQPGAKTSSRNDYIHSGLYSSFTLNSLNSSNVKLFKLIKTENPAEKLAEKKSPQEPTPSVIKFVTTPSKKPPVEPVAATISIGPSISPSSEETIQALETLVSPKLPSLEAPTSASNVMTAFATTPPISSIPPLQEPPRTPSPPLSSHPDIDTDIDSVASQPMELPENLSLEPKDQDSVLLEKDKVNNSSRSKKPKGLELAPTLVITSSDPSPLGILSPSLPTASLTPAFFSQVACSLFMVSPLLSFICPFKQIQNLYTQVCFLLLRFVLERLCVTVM
# Summary of the method: as §1
# ETV2 = target: T4, ETV2 (Homo sapiens, UniProt O00321 1-342); conditions: protein: recombinant; tags: N-terminal GST; dsDNA, one strand shown
# T4 sequence: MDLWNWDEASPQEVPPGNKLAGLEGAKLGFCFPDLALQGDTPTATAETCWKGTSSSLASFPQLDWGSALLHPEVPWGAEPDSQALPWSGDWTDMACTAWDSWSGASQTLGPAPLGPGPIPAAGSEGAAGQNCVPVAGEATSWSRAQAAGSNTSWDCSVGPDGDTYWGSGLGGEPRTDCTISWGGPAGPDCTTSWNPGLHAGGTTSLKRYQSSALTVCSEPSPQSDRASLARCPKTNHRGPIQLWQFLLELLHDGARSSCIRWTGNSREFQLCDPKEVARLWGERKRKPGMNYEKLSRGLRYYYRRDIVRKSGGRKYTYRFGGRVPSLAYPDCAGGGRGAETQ
# Summary of the method: as §1
# ELF3 = target: T5, ELF3 (Homo sapiens, UniProt P78545 1-371); conditions: protein: recombinant; tags: N-terminal GST; dsDNA, one strand shown
# T5 sequence: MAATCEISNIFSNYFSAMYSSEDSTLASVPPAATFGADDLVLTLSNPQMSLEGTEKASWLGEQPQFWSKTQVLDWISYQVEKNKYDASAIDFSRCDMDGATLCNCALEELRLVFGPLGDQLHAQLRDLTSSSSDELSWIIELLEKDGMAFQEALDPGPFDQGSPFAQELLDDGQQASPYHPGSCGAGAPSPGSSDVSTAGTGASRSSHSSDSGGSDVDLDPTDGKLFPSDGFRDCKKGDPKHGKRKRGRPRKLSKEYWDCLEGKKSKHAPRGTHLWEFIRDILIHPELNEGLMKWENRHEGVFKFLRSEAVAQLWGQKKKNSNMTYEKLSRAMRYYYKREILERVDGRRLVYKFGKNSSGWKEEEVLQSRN
# Summary of the method: as §1
# CRX = CRX (Homo sapiens, UniProt O43186 1-299); conditions: protein: recombinant; tags: N-terminal GST; dsDNA, one strand shown
# Summary of the method: as §1
# ETV1 = ETV1 (Homo sapiens, UniProt P50549 1-477); conditions: protein: recombinant; tags: N-terminal GST; dsDNA, one strand shown
# Summary of the method: as §1
# ERF = target: T6, ERF (Homo sapiens, UniProt P50548 1-548); conditions: protein: recombinant; tags: N-terminal GST; dsDNA, one strand shown
# T6 sequence: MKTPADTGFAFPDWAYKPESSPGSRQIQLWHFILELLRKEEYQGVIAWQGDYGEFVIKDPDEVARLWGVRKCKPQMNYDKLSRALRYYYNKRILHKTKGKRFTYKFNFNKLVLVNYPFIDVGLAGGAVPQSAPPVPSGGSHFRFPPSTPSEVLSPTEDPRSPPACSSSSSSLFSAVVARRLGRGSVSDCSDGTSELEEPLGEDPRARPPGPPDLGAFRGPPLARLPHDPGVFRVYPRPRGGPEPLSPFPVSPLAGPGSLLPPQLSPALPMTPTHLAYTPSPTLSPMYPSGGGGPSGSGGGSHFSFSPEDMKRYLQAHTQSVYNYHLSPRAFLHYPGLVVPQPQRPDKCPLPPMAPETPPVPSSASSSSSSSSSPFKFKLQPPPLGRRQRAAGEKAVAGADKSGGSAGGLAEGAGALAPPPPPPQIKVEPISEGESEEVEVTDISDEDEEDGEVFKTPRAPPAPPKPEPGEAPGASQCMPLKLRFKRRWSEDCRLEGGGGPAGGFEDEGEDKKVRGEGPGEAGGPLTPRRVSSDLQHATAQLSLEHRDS
# Summary of the method: as §1
# ETV3L = target: T7, ETV3L (Homo sapiens, UniProt Q6ZN32 1-361); conditions: protein: recombinant; tags: N-terminal GST; dsDNA, one strand shown
# T7 sequence: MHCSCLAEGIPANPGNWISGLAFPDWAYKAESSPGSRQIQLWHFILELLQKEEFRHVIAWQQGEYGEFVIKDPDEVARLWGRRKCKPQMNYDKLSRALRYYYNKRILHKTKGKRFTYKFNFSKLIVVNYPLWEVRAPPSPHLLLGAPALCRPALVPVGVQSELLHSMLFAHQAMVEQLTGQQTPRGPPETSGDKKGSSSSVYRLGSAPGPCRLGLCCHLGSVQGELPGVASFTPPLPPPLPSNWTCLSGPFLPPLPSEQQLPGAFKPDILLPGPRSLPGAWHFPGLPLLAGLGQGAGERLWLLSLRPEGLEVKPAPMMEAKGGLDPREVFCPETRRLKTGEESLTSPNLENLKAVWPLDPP
# Summary of the method: as §1
# ETS2 = target: T8, ETS2 (Homo sapiens, UniProt P15036 1-469); conditions: protein: recombinant; tags: N-terminal GST; dsDNA, one strand shown
# T8 sequence: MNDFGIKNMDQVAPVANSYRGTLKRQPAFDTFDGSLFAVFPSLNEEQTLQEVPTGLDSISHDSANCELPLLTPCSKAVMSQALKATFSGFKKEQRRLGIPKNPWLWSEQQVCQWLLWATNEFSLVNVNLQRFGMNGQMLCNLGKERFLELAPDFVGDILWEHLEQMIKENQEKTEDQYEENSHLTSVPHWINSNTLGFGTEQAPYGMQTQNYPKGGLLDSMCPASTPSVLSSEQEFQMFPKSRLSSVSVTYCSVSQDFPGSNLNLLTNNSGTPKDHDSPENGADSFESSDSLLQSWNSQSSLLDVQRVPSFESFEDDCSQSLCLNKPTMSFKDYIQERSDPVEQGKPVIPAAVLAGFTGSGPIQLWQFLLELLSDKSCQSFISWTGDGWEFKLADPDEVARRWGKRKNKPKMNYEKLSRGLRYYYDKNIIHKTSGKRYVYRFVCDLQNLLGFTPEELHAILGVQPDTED
# Summary of the method: as §1
# SPDEF = target: T9, SPDEF (Homo sapiens, UniProt O95238 1-335); conditions: protein: recombinant; tags: N-terminal GST; dsDNA, one strand shown
# T9 sequence: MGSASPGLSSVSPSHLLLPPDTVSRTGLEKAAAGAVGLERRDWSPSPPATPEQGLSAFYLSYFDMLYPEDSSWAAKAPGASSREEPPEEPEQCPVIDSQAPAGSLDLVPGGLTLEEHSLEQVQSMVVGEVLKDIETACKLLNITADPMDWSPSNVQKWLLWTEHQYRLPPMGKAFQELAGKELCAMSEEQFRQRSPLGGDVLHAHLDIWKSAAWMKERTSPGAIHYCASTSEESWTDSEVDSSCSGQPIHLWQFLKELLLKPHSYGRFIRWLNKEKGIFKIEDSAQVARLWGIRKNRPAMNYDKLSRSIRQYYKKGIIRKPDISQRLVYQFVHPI
# Summary of the method: as §1
# ETV7 = target: T10, ETV7 (Homo sapiens, UniProt Q9Y603 1-341); conditions: protein: recombinant; tags: N-terminal GST; dsDNA, one strand shown
# T10 sequence: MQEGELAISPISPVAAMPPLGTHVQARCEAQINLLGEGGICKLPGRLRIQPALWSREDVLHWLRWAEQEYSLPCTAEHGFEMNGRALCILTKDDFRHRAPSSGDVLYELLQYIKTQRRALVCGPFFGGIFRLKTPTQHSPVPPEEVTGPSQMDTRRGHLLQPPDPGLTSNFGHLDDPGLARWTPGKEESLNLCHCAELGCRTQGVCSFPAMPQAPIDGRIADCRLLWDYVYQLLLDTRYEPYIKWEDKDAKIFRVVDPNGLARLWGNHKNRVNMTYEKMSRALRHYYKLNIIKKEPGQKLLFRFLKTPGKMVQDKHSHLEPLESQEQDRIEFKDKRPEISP
# Summary of the method: as §1
# ELF5 = target: T11, ELF5 (Homo sapiens, UniProt Q9UKW6-2 1-255); conditions: protein: recombinant; tags: N-terminal GST; dsDNA, one strand shown
# T11 sequence: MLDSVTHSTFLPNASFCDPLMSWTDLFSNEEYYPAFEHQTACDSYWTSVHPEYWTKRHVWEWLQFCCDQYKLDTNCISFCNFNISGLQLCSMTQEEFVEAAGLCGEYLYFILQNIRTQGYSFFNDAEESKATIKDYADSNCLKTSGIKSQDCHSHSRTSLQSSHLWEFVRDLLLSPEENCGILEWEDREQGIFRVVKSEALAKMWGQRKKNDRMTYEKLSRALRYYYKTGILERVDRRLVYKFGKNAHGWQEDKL
# Summary of the method: as §1
# ETV3 = target: T12, ETV3 (Homo sapiens, UniProt P41162-2 1-143); conditions: protein: recombinant; tags: N-terminal GST; dsDNA, one strand shown
# T12 sequence: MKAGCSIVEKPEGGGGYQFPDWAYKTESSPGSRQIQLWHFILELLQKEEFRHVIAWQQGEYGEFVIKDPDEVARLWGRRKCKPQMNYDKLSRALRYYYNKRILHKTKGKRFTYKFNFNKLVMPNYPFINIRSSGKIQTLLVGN
# Summary of the method: as §1
# ETV6 = ETV6 (Homo sapiens, UniProt P41212 1-452); conditions: protein: recombinant; tags: N-terminal GST; dsDNA, one strand shown
# Summary of the method: as §1
# ETV6, sequence (P41212 whole entry): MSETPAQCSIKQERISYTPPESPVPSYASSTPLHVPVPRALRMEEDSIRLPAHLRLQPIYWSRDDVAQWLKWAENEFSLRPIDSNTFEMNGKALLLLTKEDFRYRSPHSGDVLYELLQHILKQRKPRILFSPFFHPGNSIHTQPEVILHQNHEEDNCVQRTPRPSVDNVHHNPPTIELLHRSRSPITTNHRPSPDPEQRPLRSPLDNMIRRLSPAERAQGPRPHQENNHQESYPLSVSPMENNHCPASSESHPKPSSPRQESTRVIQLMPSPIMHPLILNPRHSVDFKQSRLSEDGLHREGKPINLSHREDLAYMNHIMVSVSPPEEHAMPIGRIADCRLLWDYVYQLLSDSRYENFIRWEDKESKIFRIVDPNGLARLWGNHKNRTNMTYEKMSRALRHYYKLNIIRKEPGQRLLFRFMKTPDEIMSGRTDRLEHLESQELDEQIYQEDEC
# ELF4, sequence (Q99607 whole entry): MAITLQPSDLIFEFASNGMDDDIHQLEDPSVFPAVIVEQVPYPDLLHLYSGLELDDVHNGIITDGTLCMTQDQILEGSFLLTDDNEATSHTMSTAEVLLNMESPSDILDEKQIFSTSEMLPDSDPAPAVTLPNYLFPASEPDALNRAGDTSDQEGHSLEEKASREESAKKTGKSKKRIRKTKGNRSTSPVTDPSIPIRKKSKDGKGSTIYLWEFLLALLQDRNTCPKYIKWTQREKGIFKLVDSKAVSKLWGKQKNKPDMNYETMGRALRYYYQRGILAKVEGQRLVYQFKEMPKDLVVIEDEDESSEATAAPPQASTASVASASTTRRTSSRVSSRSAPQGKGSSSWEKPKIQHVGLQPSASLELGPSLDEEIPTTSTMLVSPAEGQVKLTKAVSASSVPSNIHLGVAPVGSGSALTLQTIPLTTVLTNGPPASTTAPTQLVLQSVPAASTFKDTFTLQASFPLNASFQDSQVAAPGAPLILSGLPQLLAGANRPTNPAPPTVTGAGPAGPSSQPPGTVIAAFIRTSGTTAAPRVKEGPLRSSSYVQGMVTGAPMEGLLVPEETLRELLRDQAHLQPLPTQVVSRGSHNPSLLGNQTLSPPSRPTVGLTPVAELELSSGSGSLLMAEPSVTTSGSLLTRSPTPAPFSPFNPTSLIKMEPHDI
# ETV1, sequence (P50549 whole entry): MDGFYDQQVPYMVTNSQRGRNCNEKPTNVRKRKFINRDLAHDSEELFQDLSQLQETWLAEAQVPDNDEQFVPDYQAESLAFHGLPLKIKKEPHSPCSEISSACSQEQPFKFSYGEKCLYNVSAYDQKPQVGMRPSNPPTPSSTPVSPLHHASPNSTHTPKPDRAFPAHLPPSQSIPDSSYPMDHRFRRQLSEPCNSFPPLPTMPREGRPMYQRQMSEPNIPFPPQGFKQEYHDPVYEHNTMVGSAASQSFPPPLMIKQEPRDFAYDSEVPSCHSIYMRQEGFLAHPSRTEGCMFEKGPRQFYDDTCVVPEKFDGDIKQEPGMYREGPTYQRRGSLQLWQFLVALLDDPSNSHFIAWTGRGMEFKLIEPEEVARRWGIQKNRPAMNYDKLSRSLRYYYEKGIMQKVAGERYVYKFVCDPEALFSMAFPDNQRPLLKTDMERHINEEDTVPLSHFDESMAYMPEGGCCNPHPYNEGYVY
# HSF1, sequence (Q00613 whole entry): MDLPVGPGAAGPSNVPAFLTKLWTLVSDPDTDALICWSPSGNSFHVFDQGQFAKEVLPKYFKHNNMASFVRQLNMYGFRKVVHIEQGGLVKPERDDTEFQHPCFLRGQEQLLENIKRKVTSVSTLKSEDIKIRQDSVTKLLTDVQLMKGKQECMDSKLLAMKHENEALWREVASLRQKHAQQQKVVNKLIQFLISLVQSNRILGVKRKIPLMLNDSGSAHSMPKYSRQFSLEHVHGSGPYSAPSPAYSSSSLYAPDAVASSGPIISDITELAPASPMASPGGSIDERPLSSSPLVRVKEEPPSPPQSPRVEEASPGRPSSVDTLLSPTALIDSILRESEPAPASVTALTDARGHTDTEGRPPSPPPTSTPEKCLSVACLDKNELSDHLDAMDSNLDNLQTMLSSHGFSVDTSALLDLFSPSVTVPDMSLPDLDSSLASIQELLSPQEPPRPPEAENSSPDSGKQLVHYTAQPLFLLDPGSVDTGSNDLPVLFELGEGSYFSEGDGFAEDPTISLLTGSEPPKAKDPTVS
# ETV5, sequence (P41161 whole entry): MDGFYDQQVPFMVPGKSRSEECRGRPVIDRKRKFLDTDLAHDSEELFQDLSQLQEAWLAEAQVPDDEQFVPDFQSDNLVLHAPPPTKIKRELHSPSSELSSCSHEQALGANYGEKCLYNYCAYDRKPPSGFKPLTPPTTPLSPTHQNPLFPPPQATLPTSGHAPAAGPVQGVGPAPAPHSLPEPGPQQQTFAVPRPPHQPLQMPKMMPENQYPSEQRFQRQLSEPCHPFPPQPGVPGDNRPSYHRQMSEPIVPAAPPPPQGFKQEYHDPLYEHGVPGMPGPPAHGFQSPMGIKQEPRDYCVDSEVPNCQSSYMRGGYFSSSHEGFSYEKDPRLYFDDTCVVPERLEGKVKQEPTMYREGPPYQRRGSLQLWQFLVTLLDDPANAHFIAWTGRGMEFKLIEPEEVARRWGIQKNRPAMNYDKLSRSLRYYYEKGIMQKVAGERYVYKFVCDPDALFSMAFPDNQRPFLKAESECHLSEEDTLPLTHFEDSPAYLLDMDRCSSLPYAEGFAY
# CRX, sequence (O43186 whole entry): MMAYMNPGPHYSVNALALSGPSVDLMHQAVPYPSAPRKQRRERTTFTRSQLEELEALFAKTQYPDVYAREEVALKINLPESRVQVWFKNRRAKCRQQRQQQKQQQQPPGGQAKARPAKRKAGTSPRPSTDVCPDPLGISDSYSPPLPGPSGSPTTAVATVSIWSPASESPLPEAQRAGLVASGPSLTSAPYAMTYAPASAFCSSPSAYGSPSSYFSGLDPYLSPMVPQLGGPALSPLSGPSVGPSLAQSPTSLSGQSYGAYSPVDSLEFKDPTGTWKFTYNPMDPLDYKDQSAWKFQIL
sequence,measurement,setting,value
TTACGG,binding signal,FEV,"1.22 fold enrichment (6-mer frequency, TF over GST control)"
same,binding signal,ETV5,"1.27 fold enrichment (6-mer frequency, TF over GST control)"
same,binding signal,HSF1,"1.43 fold enrichment (6-mer frequency, TF over GST control)"
same,binding signal,SPIC,"1.26 fold enrichment (6-mer frequency, TF over GST control)"
same,binding signal,ELF4,"1.25 fold enrichment (6-mer frequency, TF over GST control)"
same,binding signal,ELK4,"1.19 fold enrichment (6-mer frequency, TF over GST control)"
same,binding signal,ETV2,"1.36 fold enrichment (6-mer frequency, TF over GST control)"
same,binding signal,ELF3,"1.35 fold enrichment (6-mer frequency, TF over GST control)"
same,binding signal,CRX,"1.86 fold enrichment (6-mer frequency, TF over GST control)"
same,binding signal,ETV1,"1.25 fold enrichment (6-mer frequency, TF over GST control)"
same,binding signal,ERF,"1.36 fold enrichment (6-mer frequency, TF over GST control)"
same,binding signal,ETV3L,"1.22 fold enrichment (6-mer frequency, TF over GST control)"
same,binding signal,ETS2,"1.43 fold enrichment (6-mer frequency, TF over GST control)"
same,binding signal,SPDEF,"1.32 fold enrichment (6-mer frequency, TF over GST control)"
same,binding signal,ETV7,"1.16 fold enrichment (6-mer frequency, TF over GST control)"
same,binding signal,ELF5,"1.32 fold enrichment (6-mer frequency, TF over GST control)"
same,binding signal,ETV3,"1.17 fold enrichment (6-mer frequency, TF over GST control)"
same,binding signal,ETV6,"1.26 fold enrichment (6-mer frequency, TF over GST control)"
